Data from PubChem BioAssay (EPA / NIEHS).
The source made the active and inactive calls. Rule for the calls: active = hit-call score of the fitted dose curve at least 0.9, where 1 is the maximum; inactive = score below 0.9.

Test: ATG_PXRE_CIS: Attagene CIS-FACTORIAL HepG2 Assay for human Pregnane X Receptor Element (PXRE) (AID 2282957)
Details: HepG2 Attagene CIS-FACTORIAL PXRE reporter, mRNA; actives raise or lower the signal
How it was run: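 Transiently transfected HepG2 cells were dosed and incubated for 24 h. RNA was then isolated, DNase-treated, reverse-transcribed and reporter sequences amplified. Labeled, HpaI-digested fragments were quantified by capillary electrophoresis against DMSO.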

Question: With `N#[N+]c1ccc2c(S(=O)(=O)[O-])cccc2c1O` as the compound, how does the outcome read?
Answer: inactive

Question: Which AC50 does the source give for `COCc1c(C(C)C)nc(C(C)C)c(/C=C/[C@@H](O)C[C@@H](O)CC(=O)O)c1-c1ccc(F)cc1` here?
Answer: 2.12 µM (active)

Question: With `Cc1ccc([N+](=O)[O-])cc1S(=O)(=O)O` as the compound, how does the outcome read?
Answer: inactive

Question: With `CCC(CO)CO` as the compound, how does the outcome read?
Answer: inactive

Question: Which outcome does the source give for `O=S(=O)(O)c1cc(S(=O)(=O)O)c2ccc3c(S(=O)(=O)O)cc(S(=O)(=O)O)c4ccc1c2c43` here?
Answer: inactive

Question: Which AC50 does the source give for `CCCCC(CC)COC(=O)c1ccccc1` (stereo not given) here?
Answer: 27.6 µM (active)

Question: For `Cc1ccc2c(c1)C(=O)c1ccccc1C2=O`, which AC50 is on record?
Answer: 6.22 µM (active)

Question: Which outcome does the source give for `CC(C)c1ccc(C=O)cc1` here?
Answer: inactive

Question: For `[Cl][Nd]([Cl])[Cl]`, which outcome is on record?
Answer: inactive

Question: Which outcome does the source give for `CCC(C)C=O` (stereo not given) here?
Answer: inactive

Question: With `Nc1ccc(N)c(Cl)c1` as the compound, how does the AC50 read?
Answer: 8.87 µM (active)

Question: With `CC(=O)OCC(C)OC(C)=O` (stereo not given) as the compound, how does the outcome read?
Answer: inactive

Question: Which outcome does the source give for `NC(=O)OCC(COC(N)=O)c1ccccc1` here?
Answer: inactive

Question: With `c1ccc(-c2ccccn2)nc1` as the compound, how does the outcome read?
Answer: inactive

Question: Which AC50 does the source give for `CC(C)(Oc1ccc(C2CC2(Cl)Cl)cc1)C(=O)O` (stereo not given) here?
Answer: 41.1 µM (active)

Question: With `CCCCCCCCCCCCCCCC(=O)OCC` as the compound, how does the AC50 read?
Answer: 31.1 µM (active)

Question: For `CCO[Si](CCCN=C=O)(OCC)OCC`, which AC50 is on record?
Answer: 13.9 µM (active)

Question: Which outcome does the source give for `c1cc(N(CC2CO2)CC2CO2)ccc1OCC1CO1` (stereo not given) here?
Answer: inactive

Question: Which AC50 does the source give for `C=CCCCCCCCCC(=O)OCCCC` here?
Answer: 42.1 µM (active)

Question: With `C=C(C)CCO` as the compound, how does the AC50 read?
Answer: 5.16 µM (active)

Question: With `CCCc1ccc(OC)cc1` as the compound, how does the outcome read?
Answer: inactive

Question: For `COC(=O)/C=C\C(=O)O`, which AC50 is on record?
Answer: 30.7 µM (active)

Question: For `CCC(CC)C(=O)O`, which outcome is on record?
Answer: inactive

Question: Which AC50 does the source give for `C=C(C)[C@H]1CC=C(C)CC1` here?
Answer: 51 µM (active)

Question: With `O=C(Cl)c1cc(C(=O)Cl)cc(C(=O)Cl)c1` as the compound, how does the AC50 read?
Answer: 47.6 µM (active)

Question: With `CCCCC(CC)COC(=O)c1ccccc1O` (stereo not given) as the compound, how does the AC50 read?
Answer: 15.3 µM (active)

Question: With `NC(=O)NNC(N)=O` as the compound, how does the outcome read?
Answer: inactive

Question: Which outcome does the source give for `CCCC(=O)OCc1ccccc1` here?
Answer: inactive

Question: Which AC50 does the source give for `CCCOC(=O)CCCCC(=O)OCCC` here?
Answer: 65.4 µM (active)

Question: Which AC50 does the source give for `SCCc1cnccn1` here?
Answer: 78.1 µM (active)

Question: Which outcome does the source give for `CC[C@H]1OC(=O)[C@H](C)[C@@H](O[C@H]2C[C@@](C)(OC)[C@@H](O)[C@H](C)O2)[C@H](C)[C@@H](O[C@@H]2O[C@H](C)C[C@H](N(C)C)[C@H]2O)[C@](C)(O)C[C@@H](C)C(=NOCOCCOC)[C@H](C)[C@@H](O)[C@]1(C)O` here?
Answer: inactive

Question: Which outcome does the source give for `O=C(O)Cc1c(Cl)ccc(Cl)c1Cl` here?
Answer: inactive

Test: ATG_PPRE_CIS: Attagene CIS-FACTORIAL HepG2 Assay for human Peroxisome Proliferator-activated Response Element (PPRE) (AID 2282958)
Details: HepG2 PPRE cis-element reporter, Attagene transcription factor profiling; actives raise or lower the signal
How it was run: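 Endogenous PPRE-driven transcription is measured in HepG2 cells carrying transfected multi-reporter constructs. Reporter transcripts are quantified by RT-PCR, HpaI digestion and capillary electrophoresis 24 h after dosing. DMSO baseline, bidirectional fit.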

Question: Which AC50 does the source give for `COCc1c(C(C)C)nc(C(C)C)c(/C=C/[C@@H](O)C[C@@H](O)CC(=O)O)c1-c1ccc(F)cc1` here?
Answer: 1.67 µM (active)

Question: Which outcome does the source give for `Cc1ccc([N+](=O)[O-])cc1S(=O)(=O)O` here?
Answer: inactive

Question: Which outcome does the source give for `CCC(CO)CO` here?
Answer: inactive

Question: Which outcome does the source give for `O=S(=O)(O)c1cc(S(=O)(=O)O)c2ccc3c(S(=O)(=O)O)cc(S(=O)(=O)O)c4ccc1c2c43` here?
Answer: inactive

Question: For `NC(=O)N=NC(N)=O`, which outcome is on record?
Answer: inactive

Question: With `CCCCC(CC)COC(=O)c1ccccc1` (stereo not given) as the compound, how does the outcome read?
Answer: inactive

Question: With `Oc1ccc(Cl)cc1Cc1cc(Cl)ccc1O` as the compound, how does the AC50 read?
Answer: 4.48 µM (active)

Question: Which outcome does the source give for `CCCOCCOCCOCCO` here?
Answer: inactive

Question: For `Cc1ccc2c(c1)C(=O)c1ccccc1C2=O`, which outcome is on record?
Answer: inactive

Question: With `CC(C)c1ccc(C=O)cc1` as the compound, how does the outcome read?
Answer: inactive

Question: Which outcome does the source give for `[Cl][Nd]([Cl])[Cl]` here?
Answer: inactive

Question: Which outcome does the source give for `CCN(CC#N)c1cccc(C)c1` here?
Answer: inactive

Question: For `CCC(C)C=O` (stereo not given), which outcome is on record?
Answer: inactive

Question: Which outcome does the source give for `CCc1c(C(=O)O)c(=O)cnn1-c1ccc(Cl)cc1` here?
Answer: inactive

Question: With `CC(=O)OCC(C)OC(C)=O` (stereo not given) as the compound, how does the outcome read?
Answer: inactive

Question: Which outcome does the source give for `c1ccc(-c2ccccn2)nc1` here?
Answer: inactive

Question: With `C=CC(C)(C)C` as the compound, how does the outcome read?
Answer: inactive

Question: Which AC50 does the source give for `CC(C)(Oc1ccc(C2CC2(Cl)Cl)cc1)C(=O)O` (stereo not given) here?
Answer: 48.3 µM (active)

Question: Which outcome does the source give for `CCCCCCCCCCCCCCCC(=O)OCC` here?
Answer: inactive

Question: With `CCO[Si](CCCN=C=O)(OCC)OCC` as the compound, how does the outcome read?
Answer: inactive

Question: With `C=CCCCCCCCCC(=O)OCCCC` as the compound, how does the outcome read?
Answer: inactive

Question: For `C=C(C)CCO`, which outcome is on record?
Answer: inactive

Question: Which outcome does the source give for `CCCc1ccc(OC)cc1` here?
Answer: inactive

Question: Which outcome does the source give for `COC(=O)/C=C\C(=O)O` here?
Answer: inactive

Question: Which outcome does the source give for `CCC(CC)C(=O)O` here?
Answer: inactive

Question: With `O=C(Cl)c1cc(C(=O)Cl)cc(C(=O)Cl)c1` as the compound, how does the AC50 read?
Answer: 100 µM (active)

Question: Which outcome does the source give for `CCCCC(CC)COC(=O)c1ccccc1O` (stereo not given) here?
Answer: inactive

Question: For `NC(=O)NNC(N)=O`, which outcome is on record?
Answer: inactive

Question: For `CCCC(=O)OCc1ccccc1`, which outcome is on record?
Answer: inactive

Question: For `CCCOC(=O)CCCCC(=O)OCCC`, which outcome is on record?
Answer: inactive

Question: Which outcome does the source give for `CC[C@H]1OC(=O)[C@H](C)[C@@H](O[C@H]2C[C@@](C)(OC)[C@@H](O)[C@H](C)O2)[C@H](C)[C@@H](O[C@@H]2O[C@H](C)C[C@H](N(C)C)[C@H]2O)[C@](C)(O)C[C@@H](C)C(=NOCOCCOC)[C@H](C)[C@@H](O)[C@]1(C)O` here?
Answer: inactive

Question: Which outcome does the source give for `O=C(O)Cc1c(Cl)ccc(Cl)c1Cl` here?
Answer: inactive

Test: ATG_RORE_CIS: Attagene CIS-FACTORIAL HepG2 Assay for human RAR-related Orphan Receptor Element (RORE) (AID 2282959)
Details: HepG2 Attagene cis-factorial RORE reporter, mRNA; actives raise or lower the signal
How it was run: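 RORE reporter transcripts reflecting endogenous factor activity were read after 24 h compound exposure of transfected HepG2 cells, using reverse transcription, PCR, fluorescent labelling and capillary electrophoresis sizing. Gain or loss fitted against DMSO.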

Question: With `CCC(CO)CO` as the compound, how does the outcome read?
Answer: inactive

Question: For `O=S(=O)(O)c1cc(S(=O)(=O)O)c2ccc3c(S(=O)(=O)O)cc(S(=O)(=O)O)c4ccc1c2c43`, which outcome is on record?
Answer: inactive

Question: Which outcome does the source give for `NC(=O)N=NC(N)=O` here?
Answer: inactive

Question: For `CCCCC(CC)COC(=O)c1ccccc1` (stereo not given), which outcome is on record?
Answer: inactive

Question: For `CCCOCCOCCOCCO`, which outcome is on record?
Answer: inactive

Question: Which outcome does the source give for `Cc1ccc2c(c1)C(=O)c1ccccc1C2=O` here?
Answer: inactive

Question: For `CC(C)c1ccc(C=O)cc1`, which outcome is on record?
Answer: inactive

Question: For `[Cl][Nd]([Cl])[Cl]`, which outcome is on record?
Answer: inactive

Question: For `O=Cc1ccc(CO)o1`, which outcome is on record?
Answer: inactive

Question: Which outcome does the source give for `CCN(CC#N)c1cccc(C)c1` here?
Answer: inactive

Question: Which outcome does the source give for `CCC(C)C=O` (stereo not given) here?
Answer: inactive

Question: Which outcome does the source give for `CCc1c(C(=O)O)c(=O)cnn1-c1ccc(Cl)cc1` here?
Answer: inactive

Question: Which outcome does the source give for `CC(=O)OCC(C)OC(C)=O` (stereo not given) here?
Answer: inactive

Question: For `NC(=O)OCC(COC(N)=O)c1ccccc1`, which outcome is on record?
Answer: inactive

Question: With `c1ccc(-c2ccccn2)nc1` as the compound, how does the outcome read?
Answer: inactive

Question: For `C=CC(C)(C)C`, which outcome is on record?
Answer: inactive

Question: For `CC(C)(Oc1ccc(C2CC2(Cl)Cl)cc1)C(=O)O` (stereo not given), which outcome is on record?
Answer: inactive

Question: With `CCCCCCCCCCCCCCCC(=O)OCC` as the compound, how does the outcome read?
Answer: inactive

Question: For `CCO[Si](CCCN=C=O)(OCC)OCC`, which outcome is on record?
Answer: inactive

Question: For `c1cc(N(CC2CO2)CC2CO2)ccc1OCC1CO1` (stereo not given), which AC50 is on record?
Answer: 80.6 µM (active)

Question: For `C=CCCCCCCCCC(=O)OCCCC`, which outcome is on record?
Answer: inactive

Question: For `C=C(C)CCO`, which outcome is on record?
Answer: inactive

Question: With `CCCc1ccc(OC)cc1` as the compound, how does the outcome read?
Answer: inactive

Question: With `COC(=O)/C=C\C(=O)O` as the compound, how does the outcome read?
Answer: inactive

Question: For `CCC(CC)C(=O)O`, which outcome is on record?
Answer: inactive

Question: For `NC(=O)NNC(N)=O`, which outcome is on record?
Answer: inactive

Question: For `CCCC(=O)OCc1ccccc1`, which outcome is on record?
Answer: inactive

Question: For `CCCOC(=O)CCCCC(=O)OCCC`, which outcome is on record?
Answer: inactive

Question: With `SCCc1cnccn1` as the compound, how does the outcome read?
Answer: inactive

Question: For `CC[C@H]1OC(=O)[C@H](C)[C@@H](O[C@H]2C[C@@](C)(OC)[C@@H](O)[C@H](C)O2)[C@H](C)[C@@H](O[C@@H]2O[C@H](C)C[C@H](N(C)C)[C@H]2O)[C@](C)(O)C[C@@H](C)C(=NOCOCCOC)[C@H](C)[C@@H](O)[C@]1(C)O`, which outcome is on record?
Answer: inactive

Question: Which outcome does the source give for `O=C(O)Cc1c(Cl)ccc(Cl)c1Cl` here?
Answer: inactive
